CHX counter: counter-screen for Shiga toxin inhibitors: cycloheximide protein synthesis inhibition. cell reporter, cycloheximide protein synthesis inhibition counterscreen. max response, %. hit rate 12% among 300,000. AID 2314; in the data active means max response mostly above about 13%, no sharp cut-off; inactive means mostly below about 14%; further: read at 38.3 µM for the half of the compounds with a filed dose; 0% is about no effect
NS1 inh: influenza NS1 inhibition. Potency, µM (doses to about 46.1 µM), for inactives: at the highest dose activity, positive = more growth. hit rate 0.4% among 270,000. AID 2326; further: potency means the concentration at half of the fitted maximal effect; actives are rising curves; nearly all actives have a fitted effect of over 50% in size
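OD600 was taken as the measure of yeast growth restored by compound in an NS1-expressing S. cerevisiae strain. Cells had been washed out of glucose medium and diluted 1:100 into galactose -URA medium, pH 6.0.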
Shiga toxin inh: inhibitors of Shiga toxin in Vero cells | inhibition, % at 38.7 µM | AID 2315 | Vero cells, Shiga toxin protein synthesis inhibition reporter | hit rate 9.2% among 290,000; in the data active means inhibition mostly above about 28%, no sharp cut-off; inactive means mostly below about 43%; further: 0% is about no effect
SARS PLP yeast: inhibitors of SARS-CoV papain-like protease in yeast; AID 485353; hit rate 0.19% among 330,000; Potency, µM (series often up to 32.9 µM), for the others: at the top dose activity, positive = growth rescue, actives largely listed as activators; S. cerevisiae expressing SARS-CoV PLpro, growth rescue; further: potency means the concentration at half of the fitted maximal effect; 0% is about no effect; nearly all actives have a fitted effect of over 55% in size
* hit, by the source's call. An excerpt weighted towards active compounds, which were near 12% of everything screened. Unless noted, the call rests on the fitted dose curve.

How did Cc1ccc(C)c(OCc2cc(C(=O)N3CCN(c4ccccc4C)CC3C)no2)c1 (centres undefined) do in these assays?
CHX counter: 31*; NS1 inh: 13%; Shiga toxin inh: 113*; SARS PLP yeast: 17%

What do the screens show for `Cc1ccc(S(=O)(=O)N2CCCC2)cc1C(=O)NCCN1CCOCC1`?
CHX counter: 29*; NS1 inh: 12%; Shiga toxin inh: 28*; SARS PLP yeast: 2%

What do the screens show for `O=[N+]([O-])c1nn(-c2ccccc2)n(O)c1=NCc1ccc2c(c1)OCO2`?
CHX counter: 30*; NS1 inh: -6%; Shiga toxin inh: 54*; SARS PLP yeast: 1%

What do the screens show for `COc1ccc(N2CC(C(=O)N(C)CC(=O)Nc3ccc(Cl)c(C(F)(F)F)c3)CC2=O)c(OC)c1` (centres undefined)?
SARS PLP yeast: 5%

What do the screens show for `O=S1(=O)CCC(NC(=S)N2CCOCC2)C1` (centres undefined)?
CHX counter: 3; NS1 inh: 13%; Shiga toxin inh: 16; SARS PLP yeast: -1%

What do the screens show for `CSCC[C@H](NC(=O)[C@@H]1Cc2ccccc2CN1)C(=O)NC[C@H]1CC[C@H](C(=O)O)CC1`?
CHX counter: -3; NS1 inh: 2%; Shiga toxin inh: 1; SARS PLP yeast: -2%

How did O=C1CCN(Cc2ccccc2)S(=O)(=O)c2ccc(C(F)(F)F)cc21 do in these assays?
SARS PLP yeast: -6%

How did CC1CC(C)CN(Cc2nc3c(c(=O)n(C)c(=O)n3C)n2Cc2ccccc2Cl)C1 (centres undefined) do in these assays?
NS1 inh: 0%

What do the screens show for `N#Cc1c(-c2ccc(Cl)cc2)ccn2nc(C3CCCCC3)nc12`?
CHX counter: 42*; NS1 inh: 8%; Shiga toxin inh: 39; SARS PLP yeast: -2%

Results for Cc1cccc(Nc2nnc(SCC3CCCCO3)s2)c1C (centres undefined) ?
CHX counter: 54*; NS1 inh: -39%; Shiga toxin inh: 66*; SARS PLP yeast: -14%

Results for O=[N+]([O-])c1ccccc1CN1CC=C(c2ccc(F)cc2)CC1 ?
CHX counter: 17*; NS1 inh: -4%; Shiga toxin inh: 23*; SARS PLP yeast: 2%

What do the screens show for `CCCCC(CC)C(=O)Nc1cc([N+](=O)[O-])ccc1F` (centres undefined)?
CHX counter: -3; Shiga toxin inh: 14; SARS PLP yeast: -1%

What do the screens show for `Cc1occc1C(=O)NCCCc1ccccc1`?
CHX counter: 25*; NS1 inh: -56%; Shiga toxin inh: 117; SARS PLP yeast: -22%

How did Cc1ccc(C)c(S(=O)(=O)N2CCCCC2CCNC(=O)C(=O)NCc2ccco2)c1 (centres undefined) do in these assays?
SARS PLP yeast: 0%

Results for COCCNC(=O)C(c1cccnc1)N(Cc1ccccc1)C(=O)Cn1nnc2ccccc21 (centres undefined) ?
CHX counter: 29*; Shiga toxin inh: 94*; SARS PLP yeast: 1%

Results for O=C(CSc1nnc(-c2cccnc2)o1)Nc1ccccc1Br ?
CHX counter: -5; NS1 inh: -26%; Shiga toxin inh: -5; SARS PLP yeast: 0%

How did CCc1ccc(CNC(=O)Cc2ccc(NC(=O)C3=C(C)OCCS3)cc2)cc1 do in these assays?
CHX counter: 36*; NS1 inh: 8%; Shiga toxin inh: 57*; SARS PLP yeast: -4%

What do the screens show for `Cc1ccc(N2C(=N)/C(=C3/Nc4ccccc4S3)C(c3ccccc3)C2=O)cc1` (centres undefined)?
CHX counter: 44*; NS1 inh: 5%; Shiga toxin inh: 62*; SARS PLP yeast: -8%

How did O=C(Nc1ccncc1)c1ccc2c(c1)OCCO2 do in these assays?
CHX counter: 31*; NS1 inh: -10%; Shiga toxin inh: 66*; SARS PLP yeast: -9%

Results for CC1=C(C(=O)Nc2cccc(C(=O)NCc3ccccc3C)c2)SCCO1 ?
CHX counter: 7; NS1 inh: -8%; Shiga toxin inh: -5; SARS PLP yeast: 2%

Results for CN(C)CCC(=O)c1cccc(Br)c1 ?
CHX counter: 11; NS1 inh: -5%; Shiga toxin inh: 8; SARS PLP yeast: -4%

Results for CCCc1ccc(C2=Nn3c(nnc3C(C)C)SC2)cc1 ?
CHX counter: 3; NS1 inh: -16%; Shiga toxin inh: 3; SARS PLP yeast: -3%

Results for O=C(O)c1ccc(NNC(=S)Nc2cc(C(F)(F)F)ccc2Cl)cc1 ?
CHX counter: 36*; NS1 inh: 4%; Shiga toxin inh: 59*; SARS PLP yeast: 4%

What do the screens show for `COc1cc(SC)ccc1C(=O)OCC(=O)NC1CC1`?
CHX counter: 26*; NS1 inh: 4%; Shiga toxin inh: 48; SARS PLP yeast: 2%

Results for O=C(/C=C/c1ccco1)c1ccccc1O ?
CHX counter: 33*; NS1 inh: 4%; Shiga toxin inh: 59*; SARS PLP yeast: 0%

Results for C#CCn1c(=NC(=O)c2ccco2)sc2cccc(Cl)c21 ?
CHX counter: 13*; NS1 inh: -10%; Shiga toxin inh: 24; SARS PLP yeast: 0%

Results for N#CCc1ccc(NC(=O)/C=C/c2ccc([N+](=O)[O-])o2)cc1 ?
CHX counter: 37*; Shiga toxin inh: 56*; SARS PLP yeast: 0%

What do the screens show for `O=C(Nc1nc2cc3c(cc2s1)OCCO3)c1ccc(N2C(=O)CCC2=O)cc1`?
CHX counter: 31*; NS1 inh: -2%; Shiga toxin inh: 50*; SARS PLP yeast: 0%

Results for NNC(=O)c1ccc(Cn2cc(Br)c(N)n2)cc1 ?
CHX counter: 12*; NS1 inh: -2%; Shiga toxin inh: 18; SARS PLP yeast: -2%

Results for NNC(=O)CNC(=O)CNS(=O)(=O)c1ccccc1 ?
CHX counter: -1; NS1 inh: 5%; Shiga toxin inh: -2; SARS PLP yeast: 0%

How did Cn1nnc(NC(=S)NC(=O)c2cc3ccccc3o2)n1 do in these assays?
CHX counter: 11*; NS1 inh: -65%; Shiga toxin inh: -1; SARS PLP yeast: -1%

How did CC(C)Cc1csc(NC(=O)c2ccc(Br)cc2)c1C(=O)O do in these assays?
CHX counter: -2; NS1 inh: -1%; Shiga toxin inh: 8; SARS PLP yeast: -5%

How did COc1ccc(Cl)cc1NC(=O)COC(=O)C1COc2ccccc2O1 (centres undefined) do in these assays?
SARS PLP yeast: -8%

What do the screens show for `Clc1ccc(OCCn2cnc3ccccc32)c(Cl)c1`?
CHX counter: 41*; NS1 inh: -34%; Shiga toxin inh: 64*; SARS PLP yeast: -22%

What do the screens show for `Cc1ccccc1CS(=O)(=O)c1ncc(Cl)c(C(=O)Nc2ccc(F)cc2)n1`?
CHX counter: 29*; NS1 inh: -27%; Shiga toxin inh: 32; SARS PLP yeast: -13%

How did O=C(CCNS(=O)(=O)c1cccc2nsnc12)Nc1ccc2c(c1)OCCO2 do in these assays?
CHX counter: 24*; NS1 inh: 2%; Shiga toxin inh: 43; SARS PLP yeast: 6%

How did N#CCc1ccc(NC(=O)Nc2cccc(Cl)c2)cc1 do in these assays?
CHX counter: 32*; NS1 inh: -6%; Shiga toxin inh: 71; SARS PLP yeast: 6%

What do the screens show for `NC(=O)CC1C(=O)N(c2ccccc2)C(=S)N1NC(=O)c1ccc(Br)cc1` (centres undefined)?
CHX counter: 29*; NS1 inh: 5%; Shiga toxin inh: 55*; SARS PLP yeast: 3%
